36 compounds from PubChem BioAssay can be followed below.

SMILES strings stand for the structures. Values without a mark were called inactive.

The nature of the experiment: change in splice reporter luminescence, either direction, cell-based, HEK293, spliceosome inhibition project, primary screen (AID 1101).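 Note: HEK293 cells carrying a splicing-competent luciferase reporter gene; test concentration not given here.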 The note with it: HEK293 splicing luciferase reporter, 24 h, higher = more signal, called active from +8 up or from −8 down.
On to `CCOC(=O)C[C@H]1[C@H](OC(=O)c2cc3ccccc3oc2=O)[C@@H](NC(=O)c2ccc3ccccc3n2)c2cc(OCCCO)ccc2N1C(=O)c1ccc2ccccc2n1`, for which the z-score is 0.613.

As for `CN1C(=O)C2C=CC(C(O)C3CCCCC3)N(N(c3ccccc3)c3ccccc3)C2C1=O` (stereo unspecified), the z-score is 1.12.

With `COc1ccccc1CN1C(=O)c2ccccc2[C@@H](C(=O)NCC(C)C)[C@@H]1c1ccc(CO)cc1`, the z-score is -0.8.

For `COC(=O)[C@@]1(Cc2ccccc2)[C@H]2c3cc(C(=O)N(C)C)n(Cc4ccc(O)c(OC)c4)c3C[C@H]2CN1C(=O)c1ccccc1`, the z-score is -6.3.

For the compound `CCOC(=O)C[C@H]1[C@H](OC(=O)c2ccccc2-c2ccccc2)[C@@H](NC(=O)c2ccccc2)c2cc(OCCCO)ccc2N1C(=O)Cc1ccc(OC)cc1`, the z-score is -0.269.

Regarding `CCC[C@@H]1C[C@@]1(CCC)[C@@H](NC(=O)c1ccco1)c1ccc(Cl)cc1`, the z-score was -3.52.

As for `CN(C)CCCN1C(=O)[C@@]2(Cc3ccccc31)c1ccccc1C(=O)N(Cc1ccccc1)[C@H]2c1ccc(CO)cc1`, the z-score is -0.773.

Regarding `O=C(NCc1ccccc1)[C@]1(Cc2ccccc2)N=C(c2ccc(OCCCO)cc2)O[C@@H]1c1ccccc1`, the z-score is -0.0706.

As to `O=C1c2ccccc2[C@](Cc2ccccc2I)(C(=O)NC2CC2)[C@H](c2ccc(CO)cc2)N1Cc1ccccc1Cl`, the z-score was 0.119.

Turning to `C=C(C(=O)CC[C@H](OC(=O)c1cccnc1)c1ccc(OCCO)cc1)C(C)C`, the z-score is 1.77.

For `COCCOC(=O)N1C(=O)[C@@]2(c3cc(C#CCCO)ccc31)[C@H](C(=O)N1CCc3cc(OC)c(OC)cc3C1)[C@H]1C(=O)O[C@H](c3ccccc3)[C@H](c3ccccc3)N1[C@@H]2c1ccc(OCCO)cc1`, the z-score was -0.575.

In the case of `C[N+](C)(C)CCCC[C@@H]1NC(=O)[C@H]2C[C@@H](C(=O)NCCCCCCN)[C@@H](c3cccc(OCCO)c3)N2C1=O`, the z-score is -0.481.

Turning to `COC(=O)C(CC#Cc1ccc2c(c1)[C@]1(C(=O)N2)[C@H](c2ccc(O)cc2)N2[C@H](c3ccccc3)[C@H](c3ccccc3)OC(=O)[C@H]2[C@@H]1C(N)=O)C(=O)OC`, the z-score is -0.192.

With `CN(C)C(=O)[C@@]1(CCC(=O)OC(C)(C)C)N=C(c2ccc(OCCCO)cc2)O[C@H]1c1ccccc1N=[N+]=[N-]`, the z-score is 0.101.

For the compound `CCOC(=O)C[C@H]1[C@H](OC(=O)Cc2ccc3c(c2)OCO3)[C@@H](NC(=O)c2ccccc2)c2cc(OCCCO)ccc2N1C(=O)c1ccc2ccccc2n1`, the z-score was -2.44.

`O=[N+]([O-])c1ccc(C[n+]2ccc(-c3ccc(CO)cc3)cc2)o1`: the z-score is -0.0885.

On to `NC(=O)[C@H]1[C@@H]2C(=O)O[C@@H](c3ccccc3)[C@@H](c3ccccc3)N2[C@@H](c2ccc(O)cc2)[C@]12C(=O)Nc1ccc(C#CC3(O)CCCCCC3)cc12`, for which the z-score was -1.32.

Take `CN(C)C(=O)[C@@]1(Cc2ccccc2N=[N+]=[N-])N=C(c2ccc(OCCCO)cc2)O[C@H]1c1ccccc1N=[N+]=[N-]`: the z-score was -0.167.

As to `NC(=O)NCC#Cc1ccc2c(c1)[C@]1(C(=O)N2)[C@H](c2ccc(O)cc2)N2[C@H](c3ccccc3)[C@H](c3ccccc3)OC(=O)[C@H]2[C@@H]1C(N)=O`, the z-score was -0.278.

Regarding `NC(=O)NCC#Cc1ccc2c(c1)[C@]1(C(=O)N2)[C@H](c2ccc(OCCO)cc2)N2[C@H](c3ccccc3)[C@H](c3ccccc3)OC(=O)[C@H]2[C@@H]1C(=O)N1CCN(c2ncccn2)CC1`, the z-score was -0.115.

Consider `O=C1N(Cc2ccccc2)c2ccccc2[C@H]2OC(c3ccc(OCCCO)cc3)=N[C@@]12CCS(=O)(=O)c1ccccc1`, for which the z-score is 0.212.

Turning to `COCC(=C=CC[C@@H](O)c1ccccc1OCCO)C[C@@H](O)c1ccccn1`, the z-score is 0.141.

As to `COc1ccc(C#Cc2ccc3c(c2)[C@]2(C(=O)N3)[C@H](c3ccc(OCCO)cc3)N3[C@H](c4ccccc4)[C@H](c4ccccc4)OC(=O)[C@H]3[C@@H]2C(=O)N2CCN(c3ncccn3)CC2)cc1`, the z-score was -0.188.

Take `COc1ccc(C(=O)Nc2ccc3c(c2)[C@]2(O[C@@H](CCO)[C@H]([Si](C)(C)c4ccc(OC)cc4)[C@H]2C)C(=O)N3Cc2ccccc2)cc1`: the z-score was -3.4.

Consider `CC(C)C[C@@H]1NC(=O)[C@@]23C(=O)N[C@@H](Cc4ccccc4)C2[C@H](C)[C@@]2(C)O[C@H]2C3/C=C/C/C=C\CNC(=O)[C@@H]2CCCN2C1=O` (stereo partly specified), for which the z-score is -0.358.

With `Cc1cc(C)c(C(O)C2C=CC3C(=O)N(c4ccccc4)C(=O)C3N2Nc2ccc([N+](=O)[O-])cc2)c(C)c1` (stereo unspecified), the z-score is 0.311.

Turning to `CC[C@@H]1[C@@H]2C3C(=O)N(CC)C(=O)C3CC(=O)[C@@H]2[C@H](c2ccc(C)cc2)N1S(=O)(=O)c1ccc(C)cc1` (stereo partly specified), the z-score is -1.52.

With `C=CCNC(=O)[C@@H]1[C@H]2C(=O)O[C@H](c3ccccc3)[C@H](c3ccccc3)N2[C@H](c2ccc(O)cc2)[C@@]12C(=O)Nc1ccc(C#CCCO)cc12`, the z-score was -0.831.

For `O=C1NC(=O)C2C1C=CC(C(O)c1ccc(-c3ccccc3)s1)N2Nc1ccccn1` (stereo unspecified), the z-score is 1.56.

For the compound `OCCCC1=CC(c2cccs2)N(Cc2cccc(OC(F)(F)F)c2)CC1` (stereo unspecified), the z-score was -0.733.

As for `O=C1OCC=C[C@H]2OC34C=CCN(CCN5CCOCC5)C(=O)[C@H]3N(CCCCCO)C(=O)[C@@H]4[C@@H]12` (stereo partly specified), the z-score was 0.636.

Regarding `CCCN1C(=O)[C@@]2(Cc3ccccc3)N=C(c3ccc(OCCCO)cc3)O[C@H]2c2ccccc21`, the z-score is -0.872.

`C[N+](C)(C)CCCC[C@@H]1NC(=O)[C@@H]2C[C@H](C(=O)O)[C@H](c3cccc(OCCO)c3)N2C1=O`: the z-score is -0.11.

Regarding `C/C=C/[C@@H](CCn1cc([C@H](O)c2ccccc2)nn1)[Si](C)(C)c1ccc(OC)cc1`, the z-score is -0.406.

With `CCN(CC)c1ccc(N2CC=CC34O[C@@H]5/C=C\CCCOC(=O)C5[C@H]3C(=O)N(CCCCCCO)[C@@H]4C2=O)cc1` (stereo partly specified), the z-score is -1.13.

`COC(=O)[C@@]1(Cc2ccc(OC)cc2)[C@H]2c3cc(C(=O)N4CCCC4)n(CCF)c3C[C@H]2CN1C(=O)c1ccccc1`: the z-score is -2.55.
